Compound activity deposited in PubChem by The Scripps Research Institute Molecular Screening Center.
The list is not random: actives were taken first. Their share in the collection is about 2.6%.
BaF3 tox: parental Ba/F3 viability inhibition as JAK2V617F counter-screen; CellTiter-Glo ATP luminescence; inhibition, % at 5.6 µM; 220,000 compounds, 1.1% hits; AID 1486;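 active means inhibition above a per-campaign cutoff, the mean inhibition of all tested compounds plus 3 SD, cut at about 27% in these data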;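 further: 0% = DMSO wells and 100% = JAK Inhibitor I control wells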
Ba/F3 V617F tox: reduce viability of Ba/F3 cells dependent on JAK2V617F | Ba/F3 EpoR-JAK2V617F viability, ATP luminescence | inhibition, % at 5.6 µM | 220,000 compounds, 1.1% hits;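 active means inhibition above the campaign mean plus 3 SD over all tested compounds, cut at about 24% in these data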;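 further: cytokine-independent growth of Ba/F3 cells driven by EpoR plus mutant JAK2; 0% = DMSO-treated cells and 100% = JAK inhibitor I control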
FID counter: counter-screen for HCV NS3 helicase inhibitors: DNA intercalator displacement; DNA fluorescent intercalator displacement, fluorescence; inhibition, % at 7.9 µM; 290,000 compounds, 0.17% hits; in the data active means inhibition above about 37%;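 further: 0% = vehicle and 100% = reference compound; higher means more ethidium bromide displaced from hairpin DNA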
KLF5 inh: kruppel-like factor 5 inhibition. AID 1700. inhibition, % at 5 µM. DLD-1 KLF5 promoter-luciferase reporter, luminescence. 290,000 compounds, 0.23% hits;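 active means inhibition above a per-plate limit of that plate's mean compound inhibition plus 3 SD, cut at about 60% in these data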;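 further: 0% = DMSO wells and 100% = LY294002 at 200 µM; higher means less KLF5 promoter-driven luciferase light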
IEC-6 tox: counter-screen for KLF5 inhibitors: cytotoxicity in IEC-6 cells; inhibition, % at 5 µM; IEC-6 cytotoxicity, luminescence viability; 290,000 compounds, 0.78% hits;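 further: 0% = plate median of test compound wells and 100% = cytotoxic reference compound wells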
GPR7 antag: human neuropeptides B/W receptor 1 antagonism; GPR7-expressing cells, fluorescence antagonist assay; AID 1861; 290,000 compounds, 1.1% hits; inhibition, % at 4.4 µM; P48145; in the data active means inhibition above about 16%, passing the limit was not always enough;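 further: cells stimulated with the agonist NPW; 0% = agonist with vehicle and 100% = vehicle without agonist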
Target sequence (P48145 whole entry, looked up): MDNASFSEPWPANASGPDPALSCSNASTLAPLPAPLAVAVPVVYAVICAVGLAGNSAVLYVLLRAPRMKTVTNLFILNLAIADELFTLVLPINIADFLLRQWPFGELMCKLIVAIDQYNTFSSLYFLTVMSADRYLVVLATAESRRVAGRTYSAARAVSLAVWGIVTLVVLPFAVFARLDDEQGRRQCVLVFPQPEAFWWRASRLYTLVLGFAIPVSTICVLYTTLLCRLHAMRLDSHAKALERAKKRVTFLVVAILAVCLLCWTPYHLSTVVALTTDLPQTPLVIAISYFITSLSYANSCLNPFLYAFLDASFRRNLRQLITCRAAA
IEC-6 tox confirm: confirmation of cytotoxic compounds in rat IEC-6 intestinal epithelial cells | shares compounds with IEC-6 tox | IEC-6 rat intestinal epithelial viability, luminescence | AID 1907 | 1,900 compounds, 63% hits | inhibition, % at 5 µM;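 further: 0% = vehicle and 100% = reference cytotoxic drug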
GPR7 antag conf: human GPR7 antagonism, confirmation assay. shares compounds with GPR7 antag. 2,400 compounds, 52% hits. inhibition, % at 4.4 µM. GPR7-expressing cells, calcium fluorescence antagonist mode. AID 1952; in the data active means inhibition above about 24%;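 further: stimulated with the GPR7 agonist NPW; 0% = agonist plus vehicle and 100% = vehicle alone without agonist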
MCHR1 antag: counter-screen for GPR7 antagonists: antagonists of human MCHR1 | shares compounds with GPR7 antag | MCHR1-expressing cells, fluorescence antagonist assay | inhibition, % at 4.4 µM | 2,400 compounds, 62% hits;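 further: 0% = vehicle with agonist and 100% = vehicle without agonist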
Numbers without * were called inactive; / = no result shown; ! = not confirmed by another sample. Unless noted, no stated cut-off is given here; in the data, active means inhibition above about 22%; inactive means the rest.

SMILES	BaF3 tox	Ba/F3 V617F tox	FID counter	KLF5 inh	IEC-6 tox	GPR7 antag	GPR7 antag conf	MCHR1 antag	others
CN1CC(C(=O)c2ccc(Cl)cc2)C(c2ccccc2F)C1 (stereo not drawn)	6	2	8	-17	-3	3	/	/
C[C@]12CCC3[C@@H](CCC4=CC(=O)CC[C@@]43C=O)C1CCC2=O (stereo partly drawn)	/	/	-14	-16	10	28*	-9	7
Cc1nonc1-c1nc(-c2nonc2N)n[nH]1	7	1	-1	-12	1	32*	13	4
Clc1ccccc1CNC1CN2CCC1CC2 (stereo not drawn)	7	-2	7	-19	3	-3	/	/
CC1(C)CSC(=NCc2ccccc2)N1	4	-1	-1	-8	-1	87*	96*	102*
C[n+]1c(-c2ccccc2)cc(CCCCc2cc(-c3ccccc3)[n+](C)c(-c3ccccc3)c2)cc1-c1ccccc1	5	1	23	-4	-11	9	/	/
CNc1cc(Cl)c2nonc2c1[N+](=O)[O-]	79*	50*	5	5	93*	51*	/	/	IEC-6 tox confirm=37*
C=C1[C@@H](C)[C@H]2[C@H](Cc3ccccc3)NC(=O)[C@]23OC(=O)/C=C/[C@H](O)CCC[C@@H](C)C/C=C/[C@H]3[C@@H]1O	48*	44*	-18	32	87*	-17	/	/	IEC-6 tox confirm=85*
c1cncc(C2Nc3cccc4cccc(c34)N2)c1	2	2	-4	27	38*!	0	/	/	IEC-6 tox confirm=16
Clc1ccc(COC(Cn2ccnc2)c2ccc(Cl)cc2Cl)cc1 (stereo not drawn)	8	-1	-1	-23	8	31*	59*	62*
CCOP(=O)(CN(CC)CCNP(=O)(OCC)OCC)OCC	6	-2	-12	-21	0	-17	/	/
CCC(COC(=O)NC)NC(=O)Oc1cccc(C)c1 (stereo not drawn)	-2	0	-3	-17	-1	-1	/	/
COc1ccc(/C=N\N=C(N)N)cc1	0	1	-1	2	2	-19	/	/
CCOc1cc2c(cc1OCC)-n1cccc1C(c1ccc(C(C)C)cc1)NC2 (stereo not drawn)	/	/	32	-23	13	36*	34*	62*
CCn1nc(-c2ccccc2)nc2c(=O)n(C)c(=O)nc1-2	-1	9	4	-37	99*	-11	/	/	IEC-6 tox confirm=60*
c1cc2n(c1)-c1c(ccc3c1OCO3)CNC2c1ccc2c(c1)OCO2 (stereo not drawn)	2	-1	15	5	8	25*	49*	30*
OC(c1cccc(Cl)c1)(c1cccc(Cl)c1)C1CN2CCC1CC2 (stereo not drawn)	7	3	22	-31	14	34*	44*	51*
O=C1CC(N2CC=C(c3ccccc3)CC2)C(=O)N1c1ccc(F)cc1 (stereo not drawn)	8	1	-7	-6	-3	24*	5	8
Cc1cc(OC(C)C(=O)NCC2CCC(C(=O)O)CC2)c2c3c(c(=O)oc2c1)CCC3 (stereo not drawn)	/	/	-20	-1	2	-5	/	/
CC(C)C(=O)Nc1nnc(CCN(CCc2nnc(NC(=O)C(C)C)s2)[N+](=O)[O-])s1	4	-1	-3	10	0	-13	/	/
COc1ccc(CC(=O)N2C[C@H]3C[C@@H](C2)c2cccc(=O)n2C3)cc1	/	/	-4	-10	-2	4	/	/
COCCOC(=O)c1c(N)n(Cc2ccc(OC)cc2)c2nc3ccccc3nc12	1	-1	-21	-15	4	30*	21	19
COc1ccccc1-n1c(O)c(/C=C2\C=Nc3ccccc32)c(=O)[nH]c1=O	/	/	-1	-15	-1	29*	39*	53*
COc1ccc(OC)c(-n2c(O)c(/C=C3\C=Nc4ccccc43)c(=O)[nH]c2=O)c1	/	/	2	0	5	31	/	/
O=C(O)c1cccc2nc3ccccc3nc12	7	1	-3	-26	40*	1	/	/	IEC-6 tox confirm=16
SMILES	BaF3 tox	Ba/F3 V617F tox	FID counter	KLF5 inh	IEC-6 tox	GPR7 antag	GPR7 antag conf	MCHR1 antag	others
CCCCn1c(O)c(C(C)=NCCc2c[nH]c3ccccc23)c(=O)[nH]c1=O	-1	2	-25	16	0	-3	/	/
COc1ccc(OC)c(N2C(=O)NC(=O)/C(=C/c3ccc([N+](=O)[O-])s3)C2=O)c1	4	2	-12	22	-5	0	/	/
COC(=O)C(O)(c1ccc(N(C)C)cc1)C(F)(F)F (stereo not drawn)	9	-1	-2	-33	-3	-5	/	/
CCOC(=O)C(O)(c1ccc(N(C)C(=O)c2ccc(Cl)c(Cl)c2)cc1)C(F)(F)F (stereo not drawn)	8	-1	-16	20	0	16	/	/
CC(=O)O[C@H]1C(=O)[C@@]2(C)C([C@H](OC(=O)c3ccccc3)[C@]3(O)C[C@H](OC(=O)[C@H](O)[C@@H](NC(=O)Cc4ccccc4)c4ccccc4)C(C)=C1C3(C)C)[C@]1(OC(C)=O)CO[C@@H]1C[C@@H]2O (stereo partly drawn)	/	/	-49	54	91*	-1	/	/	IEC-6 tox confirm=86*
COC(=O)c1ccccc1-n1c(C)nc2ccccc2c1=O	5	-3	3	-7	2	-9	/	/
O=[N+]([O-])c1ccc(N2CCOCC2)c2ccncc12	6	-4	8	-41	0	0	/	/
Cc1ccc(-n2c(/C=C/c3ccccn3)nc3ccccc3c2=O)cc1	/	/	-18	-38	-4	-1	/	/
COc1cc2c(cc1/C=C/[N+](=O)[O-])OCO2	-5	10	-9	-9	42*	-3	/	/	IEC-6 tox confirm=17
Cc1c(CCN)ccc2c1[nH]c1ccccc12	1	-2	11	-5	0	37*	37*	27*
COc1ccc(-c2cc(-c3ccccc3)[n+](C)c(-c3ccccc3)c2)cc1	76*	99*	7	32	11	33*	42*	38*
C=CCNC(=O)c1c(N)n(CCN2CCOCC2)c2nc3ccccc3nc12	7	3	0	-40	4	9	/	/
O=C(CF)NC(NC(=S)Nc1ccccc1O)C(Cl)(Cl)Cl (stereo not drawn)	3	-2	-1	-21	-5	-2	/	/
CN(C)c1ccc(C(=O)c2ccc(N(C)C)cc2)cc1	19	21	-10	-42	33*	13	/	/	IEC-6 tox confirm=50*
CC1CN=C(NCc2ccccc2)S1 (stereo not drawn)	3	-4	-1	-29	-3	-7	/	/
